Holding throughout (settings): concentration: 1 μM,replicates: in singlicate; n = 1
The test system of assay [1] is AAK1.
Assay [2] relates to ABL1-nonphosphorylated.
Assay [3] relates to ABL1-phosphorylated.
Assay [4] concerns ABL2.
The test system of assay [5] is ACVR1B.
The subject of assay [6] is ACVR1.
Assay [7] has as its system ACVR2A.
Assay [8] has as its system ACVR2B.
The subject of assay [9] is ACVRL1.
Assay [10] deals with T1, ADCK3.
T1 construct: gene CABC1
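Note: KINOMEscan kinase panel screen.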

In the case of `O=C(NOCC1CC1)c1cc(Br)c(F)c(F)c1Nc1ccc(I)cc1Cl`, the “%Inh” value in assay [1] is given as 0%; in assay [2], 52%; in [3] it was 0%; in [4], 0%; in assay [5] it was 0%; in [6], 0%. Besides, the “%Inh” value was 2% in assay [7], 0% in assay [8], 0% in [9] and 7% in assay [10].

On to `CCn1c(-c2nonc2N)nc2cncc(CNC3CCNCC3)c21.Cl` [SB-747651], for which the “%Inh” value stood at 39% in assay [1]; 5% in assay [2]; 5% in assay [3]; 13% in [4]; 0% in [5]; 8% in assay [6]. In addition, the “%Inh” value in [7] is listed as 0%; in [8], 0%; in assay [9] it was 0%; in assay [10] it was 1%.

Take `CN1CCN(CCNc2nc3cc(Oc4ccc(NC(=O)Nc5cc(C(F)(F)F)ccc5F)cc4)ccc3[nH]2)CC1.Cl.Cl` [GW768504]: the “%Inh” value stood at 0% in assay [1]; 51% in [2]; 23% in assay [3]; 0% in assay [4]; 0% in assay [5]; 0% in [6]. The “%Inh” value in assay [7], in [8], in assay [9] and in [10] was 0% each time.

Take `COc1cc2ncn(-c3cc(OCC4CCCCC4)c(C(N)=O)s3)c2cc1OC` [GSK204559]: the “%Inh” value in [1] turned out to be 55%; in assay [2], 0%; in assay [3], 0%; in assay [4] it was 14%; in [5], 0%; in [6], 5%. Further, the “%Inh” value in [7] was found to be 18%; in [8], 32%; in assay [9], 0%; in assay [10] it was 11%.

With `COc1cc(Nc2nccc(N3CCC(NC(=O)c4cccc(C#N)c4)C3)n2)cc(OC)c1OC` (centres unmarked) [GSK1379751], the “%Inh” value in [1] was found to be 75%; in assay [2], 0%; in assay [3], 0%; in assay [4], 3%; in [5] it was 0%; in assay [6] it was 98.8%. In addition, the “%Inh” value in assay [7] worked out at 0%; in [8] it was 0%; in [9] it was 0%; in [10] it was 4%.

Take `Cc1ccn2nc(-c3ccc(F)cc3)c(-c3ccncc3)c2c1.Cl` [GW457859]: the “%Inh” value came out at 0% in assay [1]; 0% in assay [2]; 0% in assay [3]; 0% in assay [4]; 0% in assay [5]; 9% in assay [6]. Further, the “%Inh” value in assay [7] turned out to be 0%; in assay [8], 32%; in [9], 0%; in assay [10] it was 17%.

As for `Cc1ccc(Nc2ccnc(Nc3ccc4c(c3)CS(=O)(=O)C4)n2)cc1O.Cl` [GW579362], the “%Inh” value was determined as 80% in assay [1]; 99.3% in assay [2]; 99.8% in assay [3]; 99.3% in assay [4]; 84% in assay [5]; 99.5% in assay [6]. Also, the “%Inh” value in [7] amounted to 72%; in assay [8], 95.6%; in [9] it was 85%; in assay [10], 8%.

As for `Cn1ccc2ncnc(Oc3ccc(NC(=O)Nc4cnn(C(C)(C)C)c4)c(Cl)c3)c21`, the “%Inh” value was 3% in assay [1]; 87% in assay [2]; 39% in assay [3]; 11% in assay [4]; 2% in assay [5]; 0% in assay [6]. Further, the “%Inh” value in assay [7] turned out to be 0%; in assay [8], 0%; in [9] it was 17%; in assay [10], 0%.

The record behind these values is PMC5540273 (PLoS ONE, 2017).
